From PubChem BioAssay
Rac1 wt GTP bind: modulators of human Rac1 wildtype GTP binding; GST-Rac1 beads, fluorescent GTP binding, flow cytometry; actives lie on both sides; 0 = cold GTP competed, 100 = untreated; P63000; actives 0.27% (n = 190,000); GTP binding activity (% of control), % at 10 µM;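 active means GTP binding activity at least 20 points away from the 100% control level, either lower or higher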
Cdc42 wt: changes GTP binding to wildtype human Cdc42; P60953; GST-Cdc42 beads, Bodipy-GTP binding, flow cytometry; actives lie on both sides; percent activity (GTP binding), % at 10 µM; actives 0.2% (n = 190,000);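 active means percent activity GTP binding at least 20 points away from the 100% baseline, either down as inhibitor or up as activator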;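 further: median bead fluorescence of bound Bodipy-FL-GTP at 100 nM; 0% = excess unlabeled GTP control and 100% = no compound control; below 100% means less GTP binding so inhibitor and above means activator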
Target sequence (P60953 whole entry, looked up): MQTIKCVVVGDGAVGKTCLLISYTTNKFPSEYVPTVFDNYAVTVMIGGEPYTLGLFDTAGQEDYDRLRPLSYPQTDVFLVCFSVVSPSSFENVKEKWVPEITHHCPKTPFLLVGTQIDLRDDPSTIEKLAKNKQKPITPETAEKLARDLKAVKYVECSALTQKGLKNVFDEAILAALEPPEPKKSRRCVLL
HRas wt GTP: changes GTP binding to wildtype human HRas; P01112; GST-Ras wt beads, Bodipy-FL-GTP binding, flow cytometry; actives lie on both sides; GTP binding activity, % at 10 µM; actives 0.14% (n = 190,000); AID 759;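 active means GTP binding activity at least 20% away from the 100% baseline, either lowered as inhibitor or raised as activator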;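 further: 0% = unlabeled GTP competition control and 100% = no-compound control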
Target sequence (P01112 whole entry, looked up): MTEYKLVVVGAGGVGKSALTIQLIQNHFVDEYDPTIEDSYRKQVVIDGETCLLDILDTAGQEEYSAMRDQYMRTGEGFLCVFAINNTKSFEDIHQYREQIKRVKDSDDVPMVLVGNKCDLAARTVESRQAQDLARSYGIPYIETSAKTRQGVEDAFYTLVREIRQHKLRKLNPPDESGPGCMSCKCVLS
Rac1 act GTP bind: modulators of GTP binding to human Rac1 activated mutant; P63000; GST-Rac1 activated beads, fluorescent GTP binding, flow cytometry; actives lie on both sides; 100% means binding = to untreated wells; percent activity (GTP binding), % at 10 µM; actives 0.11% (n = 190,000); AID 764;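 active means GTP binding at least 20 percentage points away from the 100% baseline, in either direction, so actives lie on both sides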
Rab2A wt mod: changes GTP binding to wildtype dog Rab2A, up or down; GST-Rab2 wt beads, Bodipy-GTP binding, flow cytometry; GTP binding activity, % at 10 µM; actives 0.19% (n = 190,000); P61105; AID 760;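 active means GTP binding activity at least 20 points away from 100%, either lowered or raised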;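 further: 0% = beads with excess unlabeled GTP and 100% = no-compound control corrected for plate trend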
Rab7 wt modul: alters GTP binding to wildtype dog Rab7. GST-Rab7 beads, fluorescent GTP binding, flow cytometry; actives lie on both sides; untreated = 100%, excess cold GTP = 0%. GTP binding activity (percent of control), % at 10 µM. actives 0.055% (n = 190,000). AID 758;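 active means fluorescent GTP binding to Rab7 beads changed by at least 20 points from the 100% baseline, either direction, mostly lower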;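 further: median green fluorescence of bound Bodipy-FL-GTP per Rab7 bead population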
* hit, by the source's call; [ ] = another dose, or the depositor's remark. Rows were chosen to be rich in hits. Some 0.37% of all compounds tested hit in one or more screens of this group.

SMILES | Rac1 wt GTP bind | Cdc42 wt | HRas wt GTP | Rac1 act GTP bind | Rab2A wt mod | Rab7 wt modul
COc1ccc2c(C)cc3nncn3c2c1 | 79* | 89 | 81 | 87 | 89 | 88
Cc1ccc2c(c1)c1nnc(SCC(=O)N3CCCc4ccccc43)nc1n2CC(=O)O | 66* | 64* | 67* | 82 | 66* | 84
COc1cc2[nH]c(=S)nc(NCCc3ccc(C)cc3)c2cc1OC | 49* | 45* | 54* | 65* | 49* | 69*
COc1ccc(S(=O)(=O)Cc2ccc(C(=O)N3CCN(c4cc(Cl)ccc4C)CC3)o2)cc1 | 76* | 74* | 80 | 76* | 72* | 77*
COc1ccc(CCNC(=O)C2CCCN2C(=O)NC2CCCCC2)cc1OC (configuration not stated) | 143*[activator] | 141*[activator] | 122*[activator] | 114 | 128*[activator] | 99
Cc1ccc(Nc2c(F)c(F)c(F)c(F)c2C(=O)O)cc1 | 141*[activator] | 128*[activator] | 117 | 130*[activator] | 127*[activator] | 119
Cc1cc(C)n2nc(SCCOc3ccccc3)nc2n1 | 78* | 82 | 84 | 88 | 83 | 93
CCc1ccc(NS(=O)(=O)c2ccc3[nH]cc(C(=O)N4CCc5ccccc54)c(=O)c3c2)cc1 | 92 | 70* | 93 | 95 | 93 | 91
Cc1cc(C)n2nc(SCCOc3ccc(F)cc3)nc2n1 | 68* | 68* | 73* | 82 | 74* | 100
CS(=O)(=O)Nc1ccccc1C(=O)O | 105 | 102 | 99 | 99 | 99 | 102
COc1ccc(S(=O)(=O)Cc2ccc(C(=O)N3CCN(c4ccc(Cl)cc4)CC3)o2)cc1 | 108 | 102 | 104 | 101 | 105 | 102
CCOc1cc(NS(=O)(=O)c2ccc(NC(C)=O)cc2)c(OCC)cc1NC(=O)c1cccs1 | 103 | 98 | 97 | 100 | 97 | 98
NC(=O)COC(=O)c1cccc2c1-c1ccccc1C2=O | 72* | 78* | 81 | 85 | 78* | 92
CCOC(=O)C1(Cc2ccccc2C(F)(F)F)CCN(C2CCN(C(C)C)CC2)CC1 | 101 | 99 | 99 | 98 | 97 | 97
CC(=O)Nc1ccc(Nc2ccc3nonc3c2[N+](=O)[O-])cc1 | 98 | 95 | 95 | 95 | 93 | 94
COc1cc2c(cc1NCc1ccccn1)oc1ccccc12 | 105 | 105 | 103 | 100 | 100 | 102
Nc1nc2c(c(=O)[nH]1)C(c1cccc3ccccc13)C1=C(N2)c2ccccc2C1=O (configuration not stated) | 74* | 79* | 83 | 87 | 79* | 91
Cc1ccc(C(=O)c2ccccc2C(=O)O)cc1C | 150*[activator] | 135*[activator] | 123*[activator] | 132*[activator] | 124*[activator] | 119
CCn1c(CNC(=O)c2ccccc2F)nnc1SCC(=O)NC1CCCCC1C (configuration not stated) | 104 | 102 | 98 | 96 | 99 | 92
COc1ccc(C(CC(=O)O)NC(=O)c2cc3cc(Br)ccc3oc2=O)cc1OC (configuration not stated) | 80 | 77* | 83 | 76* | 76* | 83
COc1cc(NS(=O)(=O)c2ccc(N)cc2)nc(OC)n1 | 102 | 106 | 101 | 102 | 99 | 97
O=C(COC(=O)c1cc2ccccc2o1)c1ccccc1 | 102 | 98 | 99 | 101 | 98 | 98
Cc1cc(C)nc(N/N=C2/CCCC/C2=C\c2ccccc2)n1 | 94 | 98 | 92 | 95 | 93 | 90
O=C(Cn1cnc2c(nnn2Cc2ccccc2)c1=O)NCC1CCCO1 (configuration not stated) | 110 | 104 | 104 | 99 | 102 | 101
Cc1ccc(NC(=O)C(C)NS(=O)(=O)c2ccc(F)cc2)cc1C (configuration not stated) | 113 | 104 | 103 | 101 | 105 | 111
SMILES | Rac1 wt GTP bind | Cdc42 wt | HRas wt GTP | Rac1 act GTP bind | Rab2A wt mod | Rab7 wt modul
CC(C)C(=O)N1CCN(c2ccccc2NC(=O)c2cccc(Cl)c2)CC1 | 121*[activator] | 116 | 112 | 108 | 111 | 108
O=S(=O)(Nc1cccc(-c2cn3cccnc3n2)c1)c1ccc(-c2ccccc2)cc1 | 95 | 93 | 97 | 94 | 95 | 96
COc1cc2[nH]c(=S)nc(NCCC(C)C)c2cc1OC | 52* | 56* | 64* | 71* | 59* | 85
COc1ccc(C)cc1NC(=O)c1cc2c(CO)cnc(C)c2oc1=N | 100 | 95 | 98 | 95 | 98 | 100
CCOc1cccc(-c2nn3c(-c4ccco4)nnc3s2)c1 | 88 | 80 | 80 | 90 | 78* | 91
CCOC(=O)c1c(C)[nH]c(C)c1C(=O)COc1ncnc2cc([N+](=O)[O-])ccc12 | 63* | 64* | 70* | 81 | 63* | 74*
O=C(C1=C[C@@H](c2ccc(C(F)(F)F)cc2)C[C@@H](OCc2ccc(CO)cc2)O1)N1CCN(Cc2ccccc2)CC1 | 99 | 97 | 98 | 97 | 96 | 100
COc1ccc(/C=C2\N=C(SC)SC2=O)cc1OC | 81 | 82 | 81 | 81 | 77* | 64*
Cc1ccc(C)c(N(CC(N)=O)S(C)(=O)=O)c1 | 67* | 75* | 74* | 71* | 72* | 78*
O=C(Nc1cccc2ccccc12)c1cnccn1 | 90 | 73* | 71* | 77* | 67* | 75*
NS(=O)(=O)c1ccc(CCN2C(=O)/C(=C\c3ccc(Cl)cc3)SC2=S)cc1 | 77* | 84 | 84 | 85 | 82 | 85
COc1ccc(-c2csc(NC(=O)c3cccs3)c2C(=O)O)cc1OC | 91 | 92 | 92 | 95 | 90 | 102
COc1cc(/C=N/Nc2ccccc2C(F)(F)F)ccc1O | 94 | 90 | 94 | 93 | 97 | 103
N#Cc1c(-c2ccccc2Cl)cc(-c2ccccc2)[nH]c1=S | 93 | 93 | 95 | 90 | 96 | 104
O=C(CN1C(=O)S/C(=C/c2cccnc2)C1=O)N1CCOCC1 | 94 | 83 | 78* | 91 | 70* | 88
COc1cccc(CC2(CO)CCCN(CC3=Cc4cc(Cl)ccc4OC3)C2)c1 (configuration not stated) | 97 | 92 | 96 | 92 | 97 | 103
COc1ccc(-c2nnc3n2N=C(C)CS3)cc1OC | 89 | 95 | 93 | 91 | 93 | 94
Cc1cc(NC(=O)CSc2nc(-c3ccccc3)c(C#N)c(=O)[nH]2)no1 | 77* | 75* | 75* | 76* | 78* | 77*
C#CCOC(=O)C[N+](C)(C)CC#Cc1ccccc1 | 100 | 100 | 96 | 95 | 99 | 106
CC(C(=O)NC(C)(C)C)N(Cc1cccs1)C(=O)CCN1CCc2ccccc21 (configuration not stated) | 99 | 97 | 99 | 96 | 99 | 108
COc1cc2[nH]c(=S)nc(NCC3CCCO3)c2cc1OC (configuration not stated) | 74* | 74* | 81 | 84 | 80 | 88
